About 240 (0.071%) of roughly 340,000 compounds were called active. What follows is part of a selection rich in actives, with near analogues and random picks from the rest. A number with no mark means an inactive call.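 How the source made its calls: active means activation above the mean of all tested compounds plus 3 SD, set per screening campaign (cut at about 17% in these data); inactive means the rest.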

The target of this assay is Insulin-degrading enzyme (Homo sapiens) (UniProt P14735). The experiment in a line: enhanced cellular IDE Abeta cleavage – fluorescence polarization, HEK cells, FAbeta-B substrate, primary screen (AID 493087). Conditions: at 5.96 µM, active compounds read high, 0% vehicle, 100% cell-free pure enzyme wells.
Insulin-degrading enzyme (Homo sapiens), sequence (P14735 whole entry, looked up): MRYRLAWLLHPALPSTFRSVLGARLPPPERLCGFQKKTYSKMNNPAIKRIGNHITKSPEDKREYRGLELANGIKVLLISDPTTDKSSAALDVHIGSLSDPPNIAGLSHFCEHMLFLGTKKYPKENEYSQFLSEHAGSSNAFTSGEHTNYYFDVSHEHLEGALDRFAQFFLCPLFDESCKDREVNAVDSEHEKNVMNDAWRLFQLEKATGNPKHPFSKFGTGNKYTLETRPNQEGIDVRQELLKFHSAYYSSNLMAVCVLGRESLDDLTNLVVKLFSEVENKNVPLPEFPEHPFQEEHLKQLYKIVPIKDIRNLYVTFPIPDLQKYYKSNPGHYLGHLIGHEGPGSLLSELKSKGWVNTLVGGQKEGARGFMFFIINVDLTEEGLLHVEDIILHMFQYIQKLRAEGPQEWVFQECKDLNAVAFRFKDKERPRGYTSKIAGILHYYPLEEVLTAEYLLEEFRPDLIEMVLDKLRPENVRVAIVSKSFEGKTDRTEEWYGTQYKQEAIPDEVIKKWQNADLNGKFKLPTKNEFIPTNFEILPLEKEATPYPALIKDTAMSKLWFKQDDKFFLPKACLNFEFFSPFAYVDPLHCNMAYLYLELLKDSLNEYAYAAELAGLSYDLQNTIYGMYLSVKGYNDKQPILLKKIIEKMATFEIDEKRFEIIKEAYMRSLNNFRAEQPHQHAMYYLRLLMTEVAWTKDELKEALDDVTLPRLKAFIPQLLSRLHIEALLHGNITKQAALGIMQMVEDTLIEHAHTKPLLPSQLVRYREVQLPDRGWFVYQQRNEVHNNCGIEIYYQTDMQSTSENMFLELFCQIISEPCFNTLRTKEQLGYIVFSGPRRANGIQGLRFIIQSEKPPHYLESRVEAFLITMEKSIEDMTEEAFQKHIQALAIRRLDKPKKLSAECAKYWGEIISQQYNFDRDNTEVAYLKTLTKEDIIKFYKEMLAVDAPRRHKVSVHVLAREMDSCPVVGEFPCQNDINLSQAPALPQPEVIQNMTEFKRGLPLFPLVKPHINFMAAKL
Consider `CCOC(=O)C1(CCOc2ccccc2)CCN(Cc2cc(OC)cc(OC)c2)CC1`, for which the activation is -1.76%.
In the case of `CCCCSCCCNC(=O)C1CCC(CNS(=O)(=O)c2ccc(NC(C)=O)cc2)CC1` (stereo not drawn) it was -0.18%; in that of `CCn1c(=O)cc(SCC(=O)NCc2ccc3c(c2)OCO3)c2ccccc21`, 2.55%; in that of `CCOCCCNC(=O)c1c[nH]c2cc(C)ccc2c1=O`, 4.46%.
Take `O=C(O)CCc1cccnc1`: the activation was 0.08%.
As for `CNC(=O)NC(=O)C(OC(=O)c1cccc(S(=O)(=O)N2CCCCC2)c1)c1ccccc1` (stereo not drawn), the activation was -3.23%.
In the case of `COc1cc2ccccc2cc1C(=O)N(CCN(C)C)c1nc2c(F)cccc2s1` it was 6.93%.
In the case of `COCCN(C(=S)Nc1cccc(Cl)c1C)C(C)c1ccco1` (stereo not drawn), the activation was 1.29%.
Regarding `CC(C)[C@@H](C(=O)OCC(=O)c1ccc2c(c1)NC(=O)CO2)N1C(=O)c2ccccc2C1=O`, the activation is 6.47%.
Turning to `CCOC(=O)CSc1nnc(CNC(=O)c2cccs2)n1-c1cc(OC)ccc1OC`, the activation was 0.94%.
For the compound `CN(CC(=O)NC1CCCCC1)S(=O)(=O)c1cccc2cccnc12`, the activation was 4.22%.
In the case of `CC(=O)N1CCCc2cc(S(=O)(=O)N3CCCC(C(=O)N4CCN(c5cccc(Cl)c5)CC4)C3)ccc21` (stereo not drawn) it was 1.25%.
Take `CCOC(=O)C1CCN(S(=O)(=O)c2ccc3c(c2)N(C)C(=O)CC(=O)N3C)CC1`: the activation is 4.32%.
With `C#CCOCCOCCOCCNc1nc(N2CCOCC2)nc(N2CCN(C(=O)[C@H](Cc3ccc(O)cc3)n3cc(CCO)nn3)CC2)n1`, the activation is -1.07%.
Consider `CCOC(=O)C1CCCN(S(=O)(=O)c2ccc3c(c2)C(C)(C)C(=O)N3C)C1` (stereo not drawn), for which the activation was 4.3%.
Turning to `Cc1cc(C)c(S(=O)(=O)Nc2c(C)n(C)n(-c3ccccc3)c2=O)cc1[N+](=O)[O-]`, the activation was 0.96%.
In the case of `CN1CCC(=NNC(=O)CN(c2cccc(Cl)c2)S(C)(=O)=O)CC1` it was 2.41%.
Take `O=C(CN1C(=O)NC(Cc2ccccc2)(Cc2ccccc2)C1=O)NCC1CCCCC1`: the activation was 2.02%.
The result for `CCc1cc(=O)oc2cc(OCC(=O)N3CCCc4ccccc43)ccc12` reads -2.67%; that for `O=C(CN1C(=O)CC(c2ccccc2)=Nc2ccccc21)NC1CCCCC1`, 1.38%.
As for `CC12CCCCC1=CC(=O)CC2` (stereo not drawn), the activation is 3.28%.
As for `Cc1ccc(S(=O)(=O)N2CC(C)N(S(C)(=O)=O)C2)cc1` (stereo not drawn), the activation was 2.36%.
`COCC1CCN(C(=O)CCc2nnc(C3(c4ccc(Cl)cc4)CCC3)o2)C1` (stereo not drawn): the activation was 0.92%.
As to `CCC(Cc1ccccc1)NS(=O)(=O)c1ccc2c(c1)NC(=O)CS2` (stereo not drawn), the activation was 4.18%.
Consider `CN1CCN(CCCNC(=O)c2ccc(/C=C3\Oc4ccccc4N(Cc4ccc(Cl)cc4)C3=O)cc2)CC1`, for which the activation was -0.17%.
Turning to `O=C(NCCCN1CCOCC1)c1ccc2c(c1)N(Cc1cccc(F)c1)C(=O)c1ccccc1S2`, the activation was 0.8%.
Take `CCN1CCN(CCNC(=O)c2ccc(/C=C3/Sc4ccccc4N(Cc4cccc(C)c4)C3=O)cc2)CC1`: the activation was 24.8% (active).
For `CCC1CCCCN1C(=S)Nc1ccc(C(C)=O)cc1` (stereo not drawn), the activation was 1.79%.
On to `CCOC(=O)c1cc2c(=O)n3ccccc3nc2n(CC(C)C)c1=NC(=O)c1c(-c2c(F)cccc2Cl)noc1C`, for which the activation was 1.41%.
In the case of `CC1(C)CC(N2CCN(C(c3ccccc3)c3ccccc3)CC2)=CC(=[N+]2CCCCC2)C1` it was 0.04%; in that of `Oc1c(CN2CCOCC2)ccc(CN2CCOCC2)c1O`, -3.83%.
In the case of `c1ccc2c(c1)CCc1snnc1-2` it was 2.79%; in that of `NC1=NOC(=O)C1C1CCCCC1` (stereo not drawn), 5.24%; in that of `COC(=O)Nc1ccc(S(=O)(=O)N(C)CC(F)(F)C(F)F)cc1`, 3.58%.
Turning to `Brc1ccc(/C=N/N2CCN(C3c4ccccc4-c4ccccc43)CC2)s1`, the activation is -7.03%.
For the compound `CCc1ccc(C(=O)NNC(=O)C2CCN(c3ncnc4sc(C)c(C)c34)CC2)cc1`, the activation is -11.5%.
Consider `COc1ccc(C(=O)NCCn2nc(C)cc2C)cc1OC1CCN(C(C)=O)CC1`, for which the activation is 1.62%.
Regarding `O=c1nc(N2CCOCC2)nc2n1CCO2`, the activation is -0.31%.
For `Cc1ccc(S(=O)(=O)/N=C(\CN2CCOCC2)N2CCOCC2)cc1`, the activation is -5.66%.
On to `COc1cc2[nH]c(O)c(C=O)c2cc1OC`, for which the activation is -5.21%.
As for `CCS(=O)(=O)c1ccc(O)c(NC(=O)COc2ccc(Cl)cc2)c1`, the activation was 0.73%.
`Cc1ccc(O)c(NC(=S)NC(=O)COc2ccc(Br)cc2)c1`: the activation is 18.1% (active).
`COc1ccc(C(=O)Nc2cc(C)ccc2NC(=O)COc2ccccc2)cc1`: the activation was 0.16%.
In the case of `Cc1cc(C)n2nc(C(=O)Nc3cccc(S(=O)(=O)N4CCOCC4)c3)nc2n1` it was 1.61%; in that of `COc1ccc([C@H]2CC(=O)C=C(/C=C/c3ccc(Cl)cc3)C2)cc1`, 3.83%; in that of `COCc1cc(C)n(CC(=O)NCC2CCCO2)c(=O)c1C#N` (stereo not drawn), -1.81%.
With `COc1ccc(CCNC(=O)COC(=O)C2CC2C)cc1` (stereo not drawn), the activation is 3.39%.
With `O=C(CCCCCCCC(=O)N1CCCCC1)N1CCCCC1`, the activation is -0.9%.

The values above are taken from PubChem BioAssay AID493087 (The Scripps Research Institute Molecular Screening Center, 2011).
